# Screening data from PubChem.
# Most compounds without a hit are left out; they make up all but 7.3% or so of the library.
# Rab9 promoter act: qHTS Assay for Rab9 Promoter Activators | Huh7 Rab9 promoter-luciferase reporter, luminescence, 24 h | Potency, µM (doses to about 9.22 µM), for inactives: at the highest dose activation, negative = inhibition, actives largely listed as activators | AID 485297, 2010 | hit rate 2.8% among 320,000; further: % of control where 0% means no effect; nearly all actives have a fitted effect of over 60% in size
#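 Steps: seed 1500 Huh7 Rab9-luc cells per well, rest 2 h at 37 °C; add compound in DMSO; incubate 24 h; add luciferase reagent, 10 min ambient; read luminescence.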
# KinaseGlo FLuc: Counterscreen for Luciferase (Kinase-Glo TM) Inhibition. Luciferin 4-monooxygenase (Photuris pensylvanica), Q27757. Kinase-Glo luciferase, ATP luminescence, 8 min. Potency, µM (top dose mostly 38.3 µM), inactives show top-dose activity change, negative = inhibition, hits mostly inhibitors. hit rate 0.28% among 200,000. AID 1379, 2008; further: on the % scale 0 is the no-effect control and ±100 the full control effect; nearly all actives have a fitted effect of over 60% in size
#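 Inhibition of Kinase-Glo luciferase light generation was assessed at 10 uM ATP in pH 7.2 imidazole buffer, with luminescence measured after eight minutes at ambient temperature.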
# NPC1 promoter act: qHTS Assay for NPC1 Promoter Activators. Potency, µM (doses to about 9.22 µM), without a hit: at the highest dose activation, usual class: activators. hit rate 2.4% among 320,000. Huh7 NPC1 promoter luciferase reporter, 24 h. AID 485313, 2010; further: % of control where 0% means no effect; nearly all actives have a fitted effect of over 60% in size
#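 Readout is luciferase luminescence, reflecting NPC1 promoter activation in stably transfected Huh7 cells after 24 h compound exposure at 37 °C in reduced-serum medium with 10% FBS.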
# ELG1 genotoxic: qHTS screen for small molecules that induce genotoxicity in human embryonic kidney (HEK293T) cells expressing luciferase-tagged ELG1; HEK293T ELG1-luciferase reporter, luminescence, 16 h; Potency, µM (series often up to 46 µM), for inactives: at the highest dose activity change, positive = activation, usual class: activators; hit rate 1.3% among 330,000; further: % of control where 0% means no effect; nearly all actives have a fitted effect of over 60% in size
#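 Screening used a luciferase reporter fused to human ELG1 in HEK293T cells. Luminescence was read on a CCD plate imager after 16 hr exposure and 30 min ONE-Glo incubation.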
# FLuc counter: qHTS profiling assay for firefly luciferase inhibitor/activator using purifed enzyme and Km concentrations of substrates (counterscreen for miR-21 project); Potency, µM (series often up to 57.5 µM), for inactives: at the top dose activity change, negative = inhibition, usual class: inhibitors; hit rate 6.9% among 360,000; purified FLuc, Km substrates, luminescence inhibition; AID 588342, 2011;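 further: plate controls were vehicle for no effect and reference inhibitor for full effect; nearly all actives have a fitted effect of over 55% in size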
# Target sequence (P08659 whole entry, looked up): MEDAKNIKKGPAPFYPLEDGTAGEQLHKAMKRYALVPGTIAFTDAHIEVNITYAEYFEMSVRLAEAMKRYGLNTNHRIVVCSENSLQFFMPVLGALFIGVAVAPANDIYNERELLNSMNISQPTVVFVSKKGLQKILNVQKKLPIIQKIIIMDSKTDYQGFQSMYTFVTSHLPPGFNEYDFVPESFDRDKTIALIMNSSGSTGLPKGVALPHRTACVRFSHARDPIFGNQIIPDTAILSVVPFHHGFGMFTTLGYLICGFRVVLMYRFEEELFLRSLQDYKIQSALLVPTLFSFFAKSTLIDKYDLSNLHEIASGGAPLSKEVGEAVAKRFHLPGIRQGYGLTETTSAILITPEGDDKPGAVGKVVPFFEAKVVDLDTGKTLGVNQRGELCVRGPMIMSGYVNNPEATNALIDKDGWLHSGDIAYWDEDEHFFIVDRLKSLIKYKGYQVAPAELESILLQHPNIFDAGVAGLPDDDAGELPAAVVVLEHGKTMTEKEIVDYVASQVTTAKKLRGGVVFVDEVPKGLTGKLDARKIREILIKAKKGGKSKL
#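 Purified P. pyralis luciferase, 10 nM final, with Km-level 10 uM D-luciferin and 10 uM ATP in 50 mM Tris acetate pH 7.5, 10 mM Mg acetate, 0.01% Tween-20, 0.05% BSA; 6-point qHTS titration about 60 µM downward; luminescence read.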
# SMN2 splice enh: qHTS Assay for Enhancers of SMN2 Splice Variant Expression. HEK293 SMN2-luciferase splicing reporter, luminescence, 30-36 h. Potency, µM (doses to about 46.1 µM), without a hit: at the highest dose activity change, positive = activation, most hits filed as activators. AID 1458, 2008. hit rate 2.8% among 210,000; further: % of control where 0% means no effect; nearly all actives have a fitted effect of over 55% in size
#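 qHTS luciferase splicing reporter: luminescence rises when SMN2 exon 7 is included in transfected HEK293 cells. Compound exposure lasted 30-36 h at 37C, with 4.5 mM final sodium butyrate as control, followed by a ONE-Glo read.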
# An asterisk follows results filed as active; ? = inconclusive; / = no result shown; [ ] = remark or other dose. The call rests on the fitted dose curve; in most records, active means well fitted curve in the direction sought with a large enough effect; inconclusive means small, poorly fitted or top-dose-only effect, or another doubt; inactive means no such curve, though single readings can be large; an effect the other way counts as inactive or inconclusive. Potency means the concentration at half of the fitted maximal effect.
SMILES,Rab9 promoter act,KinaseGlo FLuc,NPC1 promoter act,ELG1 genotoxic,FLuc counter,SMN2 splice enh
Cn1cccc1C(=O)OCc1cc(Cl)cc2c1OCOC2,?,2%,?,?,13µM*,7%
CC(=O)Nc1ccc(S(=O)(=O)N(C)c2ccc(OCC(=O)Nc3ccccc3C(C)=O)cc2)cc1,-3%,/,-6%,-8%,1%,/
Cc1cc(NCCCn2ccnc2)n2nc(-c3ccc(F)cc3)cc2n1,8%,-5%,18%,5%,9.5µM*,26%
Cc1cc(C)c(C(=O)COC(=O)CCn2c(C)csc2=O)cc1C,?,/,16%,10%,4.8µM*,/
COc1ccc(C(=O)N2CC3(CC(c4cccc(NC(=O)COc5ccc(Cl)cc5)c4)=NO3)C[C@@H]2C(N)=O)cc1 (stereo partly drawn),-2%,/,1%,-12%,11µM*,/
CCOC(=O)c1ccc(N=C2C(=S)N(c3ccc(C(=O)OCC)cc3)C(=N)N2/N=C/c2ccccc2)cc1,7%,2%,-1%,-5%,?,13%
Fc1c(F)c(F)c(CSc2nc3ccccc3[nH]2)c(F)c1F,5%,2%,2%,?,?,-2%
Cc1ccc(/C=C2/NC(=O)N(c3ccccc3)C2=O)o1,?,-3%,26%,?,?,-4%
Cn1c(SCc2ccccc2)nnc1-c1c[nH]c2ccccc12,?,1%,?,15µM*,17µM*,?
COc1ccccc1NC(=O)COC(=O)c1ccccc1OCC(=O)Nc1ccc(SC(F)F)cc1,-11%,2%,1%,?,-14%,-18%
O=C(Nc1ccc2c(c1)OCCO2)c1ccc2nccnc2c1,0.79µM*,?,1µM*,?,3µM*,?
Cn1c(=O)c2c(nc(NCc3ccc4c(c3)OCO4)n2C)n(C)c1=O,-1%,0%,-1%,-2%,1%,32µM*
Cc1cc2nn(-c3cccc4ccccc34)nc2cc1N,2.8µM*,0%,?,13µM*,4.8µM*,13µM*
CCc1ccc(C(=O)/C=C/NCc2ccc(F)cc2)cc1,?,2%,18%,15%,?,27%
COc1cc(/C=C(\C#N)C(=O)c2c[nH]c3ccccc23)cc(OC)c1O,-4%,-1%,0%,4%,15µM*,-46%
Cc1cc(C(=O)COC(=O)c2ccc(NC(=O)CC#N)cc2)c(C)n1C1CC1,4µM*,/,?,18%,13µM*,/
CCOC(=O)Nc1nnc(/C=C/c2ccc(OC)cc2)s1,0%,2%,8%,16%,13µM*,7%
O=C(NC1=NCCS1)c1ccc(Cl)c(Cl)c1,0.63µM*,/,0.63µM*,?,4.8µM*,/
COC(=O)CN1C(=O)S/C(=C/c2ccc(N3CCCCC3)o2)C1=O,?,-7%,24%,15%,19µM*,-12%
CC1(C)CC(=O)C=C(c2ccc(Oc3ccccc3)cc2)C1,2%,/,?,5%,?,/
Cc1cccc(Oc2ccc(N)cc2)c1,15%,-3%,1%,?,-15%,3%
Cc1ccc(-n2nc3ccc(NC(=O)COc4ccccc4C)cc3n2)cc1,/,/,/,/,-1%,21%
Cc1cccc2c1OCC/C2=N\NC(=O)COc1ccccc1,?,-6%,?,?,19µM*,9%
O=C(CCC1CCCC1)N1CCN(C(=O)c2cccnc2)CC1,1%,-2%,5%,0%,0%,4%
COc1cccc(-n2c(N)c(-c3nc4ccccc4[nH]3)sc2=S)c1,0%,9%,10%,-11%,?,-17%
Cc1ccc(NC(=O)COC(=O)CCC(=O)c2cccs2)c(Br)c1,2%,/,-1%,2%,-13%,/
CCOC(=O)c1c(NC(=O)c2ccoc2C)sc(C)c1C,-2%,-4%,-1%,-2%,-13%,-7%
